GRIN3A LBD mod – modulators (binders) of human NR3A ligand-binding domain. NR3A LBD differential scanning fluorimetry, Tm shift; 0% = protein alone, 100% = glycine-bound protein. Tm shift relative to glycine control, % at 25 µM. 340,000 tested, 2.5% active. AID 1259313;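 active = melting temperature shift of at least 10% of the positive control shift, at one fixed dose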
proKLK7 act – activates the human kallikrein-7 zymogen. P49862. purified proKLK7, EDANS-DABCYL substrate fluorescence; 100% is mature enzyme control, 0% vehicle. activation, % at 7 µM. 370,000 tested, 0.9% active;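 active = activation above the mean of all tested compounds plus 3 SD, computed per campaign excluding outliers beyond control limits, cut at about 13% in these data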
ADAM10 inh – ADAM10 inhibition, QFRET primary screen | O14672 | recombinant ADAM10, EDANS/DABCYL FRET peptide cleavage, 3 h | inhibition, % at 7 µM | 370,000 tested, 0.62% active | AID 720582;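 active = inhibition above a per-campaign cutoff equal to the mean of compounds falling between control-based bounds plus 3 SD, cut at about 20% in these data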;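 note: 0% = DMSO wells while the 100% control is not disclosed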
AHR act – activates the human aryl hydrocarbon receptor | P35869 | AHR-responsive luciferase reporter cells, luminescence | activation, % at 5 µM | 320,000 tested, 2.5% active; in the data active = activation above about 47%;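 note: 0% = vehicle wells and 100% = reference agonist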
Target sequence (P35869 whole entry, looked up): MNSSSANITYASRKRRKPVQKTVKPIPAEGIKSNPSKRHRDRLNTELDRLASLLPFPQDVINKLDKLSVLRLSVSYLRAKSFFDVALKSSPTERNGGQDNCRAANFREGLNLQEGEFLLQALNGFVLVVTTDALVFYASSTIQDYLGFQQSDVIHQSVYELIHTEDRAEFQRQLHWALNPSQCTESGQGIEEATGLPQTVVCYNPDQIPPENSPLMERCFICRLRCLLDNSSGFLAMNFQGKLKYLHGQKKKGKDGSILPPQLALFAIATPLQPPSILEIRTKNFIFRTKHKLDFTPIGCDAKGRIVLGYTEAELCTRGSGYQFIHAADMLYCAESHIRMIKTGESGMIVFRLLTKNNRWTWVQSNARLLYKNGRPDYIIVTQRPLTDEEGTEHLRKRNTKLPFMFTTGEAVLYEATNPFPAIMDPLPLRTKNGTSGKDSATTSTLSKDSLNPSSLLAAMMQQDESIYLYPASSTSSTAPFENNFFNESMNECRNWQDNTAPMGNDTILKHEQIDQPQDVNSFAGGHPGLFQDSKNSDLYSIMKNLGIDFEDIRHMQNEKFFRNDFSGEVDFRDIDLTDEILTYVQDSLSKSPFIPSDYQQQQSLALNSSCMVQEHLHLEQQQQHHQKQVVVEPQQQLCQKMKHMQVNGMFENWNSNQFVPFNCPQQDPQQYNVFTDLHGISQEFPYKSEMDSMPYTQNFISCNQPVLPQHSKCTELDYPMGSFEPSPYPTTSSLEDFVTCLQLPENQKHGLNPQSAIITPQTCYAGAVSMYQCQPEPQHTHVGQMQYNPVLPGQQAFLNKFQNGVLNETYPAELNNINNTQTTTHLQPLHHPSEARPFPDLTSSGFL
ADAM17 inh – ADAM17 inhibition, QFRET primary screen | P78536 | recombinant ADAM17, EDANS/DABCYL FRET peptide cleavage | inhibition, % at 6.95 µM | 370,000 tested, 0.83% active;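 active = inhibition above the mean of compounds lying between control limits plus 3 SD, set per campaign, cut at about 8.5% in these data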;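 note: 0% = DMSO-only wells as the low control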
rCAG RNA binder – r(CAG) repeat RNA binding; TO-PRO-1 dye displacement fluorescence; inhibition, % at 3 µM; 370,000 tested, 1.3% active;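 active = inhibition above the plate cutoff, the mean of all test compounds on that plate plus 3 SD, cut at about 35% in these data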;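 note: 0% = DMSO alone and 100% = 100 µM mitoxantrone as full dye displacement; higher means more dye released from RNA so lower well fluorescence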
* hit, by the source's call; i = inactive; · = no result given. Sampled rows, rich in hits. Any-hit rate of the full collection: about 7%.

SMILES	GRIN3A LBD mod	proKLK7 act	ADAM10 inh	AHR act	ADAM17 inh	rCAG RNA binder
N/C(=N\N=C/c1ccc(Br)cc1)N/N=C\c1ccc(Br)cc1	28*	-2	1	16	0	8
Cc1ccn(-c2ccc(NC(=O)c3cccs3)cc2)n1	26*	0	2	-5	-2	-2
CC(=O)/C(N=Nc1cc(C)ccc1O)=C(\C)O	-1	-1	0	56*	0	12
Cc1cc(OC(C)C(=O)NCC2CCC(C(=O)O)CC2)c2c(C)c(Cc3ccccc3)c(=O)oc2c1 (configuration not stated)	-2	-2	-125	-1	-31	4
COC(=O)[C@]12CCCCC=C1N(CCc1ccc(OC)c(OC)c1)C(=O)[C@H](CC(=O)NCC1CCCCC1)C2	·	0	-6	·	-5	3
O=C(N/N=C\c1ccc(-c2ccc([N+](=O)[O-])cc2)o1)c1ccc2c(c1)OCO2	31*	0	-4	12	-3	2
Fc1ccccc1/C=N/Nc1ncnc2ccccc12	-5	0	-113	31	-47	-1
Cc1cccc(NS(=O)(=O)c2ccc(C(=O)N3CCCC3)cc2)c1C	19*	0	2	-1	-2	-2
COc1ccc2c(C)c(Cl)c(=O)oc2c1	1	7	i	-12	i	4
CC(=O)c1ccc(NC(=O)Nc2cccc3ccccc23)cc1	13*	-1	-49	·	-10	8
O=C(N/N=C/c1ccccc1)c1cc(-c2ccc3c(c2)OCO3)n[nH]1	26*	0	-1	88*	-1	5
O=[N+]([O-])c1ccc(COc2cccc(CO)c2)cc1	·	0	6	·	1	3
Cc1cc(C)nc(NC(=NCCc2c[nH]c3ccccc23)NC(=O)Nc2ccc(Cl)c(Cl)c2)n1	27*	0	-75	6	-1	5
COc1ccc([N+](=O)[O-])cc1/C=N/Nc1nc(N2CCCCC2)nc(N2CCCCC2)n1	29*	0	-1	1	-1	1
C=CC(=O)NC1CCCCN(C(C)C)C1=O (configuration not stated)	·	1	5	·	-3	9
COC(=O)c1sc(NC(=O)C2CCCO2)c(C(=O)OC)c1C (configuration not stated)	0	0	-3	0	-6	0
Cc1ccc(O)c(NC(=S)NC(=O)c2ccccc2Cl)c1	-5	1	2	60*	3	3
COc1ccccc1NC(=O)OC1CC2CC1[C@H]1CCCCN1[C@H]2Cc1ccccc1 (some centres not stated)	·	0	4	·	0	3
O=C(OCc1nc2ccsc2c(=O)[nH]1)c1cc(Br)c(Br)s1	22*	-1	-7	5	-5	9
COC(=O)c1cc2c(c3c4cc(F)ccc4n(S(=O)(=O)c4cccc(C)c4)c13)C(=O)N(Cc1ccccc1OC)C2	·	-1	-7	·	2	13
C=CCSc1nncn1/N=C/c1ccc(OC)cc1	-1	0	-1	58*	-6	-3
CCOc1ccccc1-c1nc(-c2ccc(NC(=O)Cc3ccc(OC)cc3)cc2)no1	8	-1	6	9	1	9
CC(C)C(C#CC1CC1)NCc1ccc2c(c1)OCO2 (configuration not stated)	·	0	-5	·	-2	1
CSc1ccccc1OCc1cc(C(=O)N(C)Cc2nonc2C)no1	13*	0	-1	19	3	-5
Cc1ccnc(NS(=O)(=O)c2ccc(N3C(=O)c4c(Cl)c(Cl)c(Cl)c(Cl)c4C3=O)cc2)n1	28*	1	-5	5	0	5
SMILES	GRIN3A LBD mod	proKLK7 act	ADAM10 inh	AHR act	ADAM17 inh	rCAG RNA binder
N#Cc1nc(-c2ccc(OCc3ccc(Cl)cc3)cc2)oc1N1CCC(C(N)=O)CC1	28*	1	-10	1	-2	1
COC(=O)C[C@H]1CC[C@@H]2[C@@H](COc3ccc(NC(=O)Nc4cccc(C)c4)cc3C(=O)N2C)O1	·	0	-5	·	-3	7
CCc1ccc2oc(C(=O)NCc3ccncc3)c(C)c2c1	1	0	-2	15	1	-3
COc1cccc(NC(=O)Cn2nnc(C(=O)Nc3cc(Cl)ccc3OC)c2N)c1	25*	0	-2	10	-2	8
O=C(N/N=C/c1cccnc1)c1ccc(NC(=O)c2ccc(Cl)cc2)cc1	14*	0	-3	1	-2	-2
CC(=O)c1ccc(C(=O)Nc2sc3c(c2C(N)=O)CCN(Cc2ccccc2)C3)cc1	·	-7	-17	5	-2	9
O=C1OC(c2ccc(Cl)cc2)=N/C1=C\C=C\c1ccco1	3	1	-19	0	-5	11
CCCCNS(=O)(=O)/C=C/c1ccccc1CCNC(=O)OC(C)(C)C	·	0	-2	·	-4	-1
CCCCN1CN2Cc3cc(F)ccc3C2CS1(=O)=O (configuration not stated)	·	0	1	·	1	3
CCOC(=O)[C@@]12CCCC=C1N(CCc1ccc(Cl)cc1)C(=O)[C@H]2CC(=O)NCc1cccc2ccccc12	·	0	6	·	4	8
Nc1c(C(=O)N2CCCCC2)sc2nc3c(cc12)CCCC3	3	0	-24	-12	-8	0
COC(=O)C[C@@H]1CC[C@@H]2[C@@H](COc3ccc(NS(=O)(=O)c4ccc(F)cc4)cc3C(=O)N2C)O1	·	0	5	·	-1	4
COC(=O)c1ccc(C2c3c(n[nH]c3C)C(=O)N2c2ccc(C)cc2)cc1 (configuration not stated)	35*	0	0	-3	0	6
CCc1nc2ccccc2c2nc3ccccc3n12	-5	1	-74	51*	-23	4
NC(=S)NN=C1c2cc(Cl)ccc2-c2c1cc(Cl)cc2[N+](=O)[O-]	12*	·	·	·	·	·
Nc1[nH]c(C(=O)c2ccccc2)c(-c2ccccn2)c1C(=O)c1c[nH]c2ccccc12	·	0	-8	·	-2	8
CC(C)c1nc2sc3c(c2c(=O)[nH]1)CC(C)(C)OC3	2	-1	5	·	-5	-2
C#CCn1c(=NC(=O)c2cc(-c3cccs3)nc3ccccc23)sc2cc(S(N)(=O)=O)ccc21	15*	-2	-22	36	-8	9
Cc1[nH]c2ccc(C(=O)O)cc2c1C	0	0	-16	-1	-7	-2
Cc1ccc(S(=O)(=O)N2[C@@H](c3cccc(Cl)c3)C(C(=O)O)=CC[C@H]2c2cccc(C)c2)cc1	3	0	1	3	-4	10
COc1ccc(OCC(=O)Nc2nc3c(s2)CCCC3)cc1	-1	0	-1	1	3	0
C(=N\Nc1nc(Nc2ccccc2)nc(Nc2ccccc2)n1)/c1ccncc1	1	0	-2	28	-3	2
CCOc1cc(/C=C2\SC(=N)N(c3nonc3N)C2=O)ccc1OCCN1CCOCC1	-8	-1	-6	1	-1	40*

Screens as filed in PubChem BioAssay.
